Hits are enriched below; roughly 2.3% of the tested compounds scored in any of these assays.
HIF-2a block – HIF-2a inhibition. inhibition, % at 18.8 µM. 0.72% of 360,000 active. 786-0 RCC cells HIF-2a reporter, luciferase luminescence, overnight;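 active = inhibition of the luminescence signal of 40% or more relative to plate controls, in a single-dose primary screen at 18.75 µM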
CF NFkB inh – cystic fibrosis NF-kB activation inhibition; KKLEB NF-kB-GFP reporter, PAF-induced, GFP fluorescence overnight; AID 588850; inhibition, % at 5 µM; 0.86% of 360,000 active;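 active = at least 50% inhibition at 5 µM, scaled per plate between neutral and stimulator controls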;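 also: PAF is a Pseudomonas aeruginosa culture filtrate used as stimulus; plate controls were PAF-stimulated DMSO wells for no effect and unstimulated DMSO wells for full effect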
TWEAK-Fn14 inh – TWEAK-Fn14 signaling inhibition; TWEAK-stimulated Fn14 reporter cells, luciferase luminescence, 8 h; 2% of 360,000 active; inhibition, % at 10 µM; in the data active = inhibition above about 50%
LGR2 antag – blocks bursicon-induced cAMP signaling via Drosophila LGR2; HEK293 LGR2, CRE-luciferase, bursicon-stimulated, 4 h; inhibition, % at 9.99 µM; 0.35% of 380,000 active;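 active = drop in luminescence signal, shown as inhibition above about 50% in the replicate tests, limit read from the data, passing the limit was not always enough; inconclusive = probably only some replicates passing the limit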;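 also: agonist challenge used bursicon conditioned medium at about half maximal strength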
KKLEB cytotox – counter-screen for CF NF-kB inhibitors: cytotoxicity; KKLEB CF airway cells viability, ATPlite luminescence, overnight; active compounds read low; cells stimulated with P. aeruginosa culture filtrate; activity change (cytotoxicity), % at 5 µM; 0.36% of 360,000 active; AID 602141;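 active = corrected activity change at or below -50% at 5 µM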
iPSC survival up – enhancers of human iPSC single-cell survival; hiPSC single-cell survival, ATPlite luminescence; 100% = ROCK inhibitor wells, 0% = DMSO; survival enhancement, % at 20 µM; 0.044% of 360,000 active; in the data active = survival enhancement above about 18%;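 also: cells exposed to compounds for 16 hours before the ATP read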
Starred values were filed as active, the others as inactive; ? = inconclusive; . = not tested or not shown.

SMILES | HIF-2a block | CF NFkB inh | TWEAK-Fn14 inh | LGR2 antag | KKLEB cytotox | iPSC survival up
C[C@@H]1CN([C@@H](C)CO)C(=O)c2cc(NC(=O)Nc3ccc4c(c3)OCO4)ccc2O[C@@H](C)CCCCO[C@H]1CN(C)C | . | . | . | 1 | . | .
O=C(O)c1ccc(CN2C(=O)c3cccc4c([N+](=O)[O-])ccc(c34)C2=O)cc1 | -9 | 15 | 53* | -2 | 13 | 0
Cn1cc(CNCc2cn[nH]c2-c2ccc(F)cc2)c(-c2ccc3c(c2)OCCO3)n1 | 5 | -6 | -7 | -3 | 4 | 0
Oc1ccc(C=Nc2ccc(N3CCOCC3)cc2)c(O)c1 | 4 | 8 | 28 | . | 2 | 2
Cc1ccc(-c2nc(C)c(C(=O)O)s2)cc1 | -125 | -28 | 63* | ? | 13 | 2
CC(=O)N(CCCN(C)C)CCC(C)CCC=C(C)C (configuration not stated) | 1 | 0 | 0 | -4 | 6 | -2
Cc1ccc2nc(-c3cc(N)cc(N)c3)oc2c1 | 62* | -3 | 62* | . | -26 | -6
Clc1ccc2c(N/N=C/c3cccc(Br)c3)ccnc2c1 | -82 | -34 | -60 | -7 | -17 | -1
C[C@H]1CCCCO[C@H](CN(C)Cc2ccc3c(c2)OCO3)[C@@H](C)CN([C@@H](C)CO)C(=O)c2cc(NC(=O)NC3CCCCC3)ccc2O1 | . | . | . | -5 | . | .
O=C(c1ccccc1)N1C[C@@H]2[C@H](c3ccccc31)[C@H](CO)N2C(=O)c1cccc(F)c1 | . | . | . | -4 | . | .
O=C1NC(=S)N/C1=C/c1ccc2c(c1)OCO2 | 20 | 78* | 54* | 43 | -22 | -1
COc1cccc(N2CCN(c3ncnc4c3[nH]c3ccc(F)cc34)CC2C)c1 (configuration not stated) | 27 | 88* | 104* | . | -15 | -2
Cc1ccc(NC(=O)c2cnn(-c3ccccc3)c2C)cc1C | -45 | -2 | 85* | 85* | -12 | 0
CCC(=O)N1[C@@H]2CN(C(=O)c3ccncc3)c3ccccc3[C@@H]2[C@@H]1CO | . | . | . | -15 | . | .
CCOC(=O)C1=C(c2ccccc2)NC(SCC(=O)Nc2ccc(C)cc2)=C(C#N)C1c1ccco1 (configuration not stated) | 25 | 9 | 25 | 5 | -16 | 0
COc1ccc(/C=C/C(O)=C2/C(=O)NC3(C)CC2c2ccccc2O3)c(OC)c1OC (configuration not stated) | 36 | 14 | 39 | 26 | 0 | 0
Cc1noc(C)c1S(=O)(=O)Nc1ccc2c(c1)CC(=O)N([C@H](C)CO)C[C@@H](C)[C@H](CN(C)CC1CCCCC1)O2 | . | . | . | 6 | . | .
CCN(CC)S(=O)(=O)c1ccc(N2CCc3ccccc3C2)nc1 | -79 | 25 | 29 | -19 | -5 | -1
Fc1ccc(-[n+]2nc(Nc3ccccc3)sc2-c2c(Cl)cccc2Cl)cc1 | -3 | 32 | 24 | 71* | -2 | -1
O[C@H]1CN(CC2CCCCC2)[C@@H](c2ccc(Cl)cc2)C[C@@H]1n1cc(-c2ccc(F)cc2)nn1 | -12 | 33 | 50* | 5 | -1 | -2
CC(C)(C)c1ccc(Nc2n[nH]c3ccccc23)cc1 | -149 | 20 | 53* | -27 | -38 | -2
CNC(=S)Nc1ccc([N+](=O)[O-])c(C)c1 | -35 | 17 | 68* | -1 | -13 | 0
CC[C@]12c3[nH]c4ccc(Cl)cc4c3CCN1C(=O)[C@@H](CC(=O)NCc1ccc(OC)c(OC)c1)C[C@@H]2C(=O)N1CCN(C(=O)C2CC2)CC1 | 9 | -4 | 20 | -12 | 10 | 0
Cc1nn(CC(=O)c2ccccc2Cl)c(C)c1[N+](=O)[O-] | -193 | 16 | 52* | -64 | -17 | -1
CCCC(=O)NC(NC(=S)Nc1c(C)n(C)n(-c2ccccc2)c1=O)C(Cl)(Cl)Cl (configuration not stated) | 14 | 2 | 82* | . | 2 | 3
SMILES | HIF-2a block | CF NFkB inh | TWEAK-Fn14 inh | LGR2 antag | KKLEB cytotox | iPSC survival up
COc1ccc(-c2cc3nc(NCc4ccc(N(C)C)cc4)n(C)c(=O)c3s2)cc1OC | -98 | 0 | 80* | 74* | -4 | -1
COc1ccc(NC(=O)/C(Cl)=C(/Cl)S(=O)(=O)Cc2ccc(C)cc2)cn1 | 96* | 87* | 103* | . | -71* | 23*
O=C(Cc1ccccn1)NCC[C@@H]1CC[C@@H](NS(=O)(=O)c2ccc(F)cc2)[C@H](CO)O1 | . | . | . | 8 | . | .
COc1ccc(-n2ncc3c(N4CCC(C)CC4)ncnc32)cc1 | -21 | -9 | 66* | ? | -2 | -2
O=c1c2ccccc2nc(/C=C/c2ccc(O)cc2)n1CCc1ccccc1 | -72 | 10 | 66* | 17 | -4 | -1
CS(=O)(=O)N(CCC#N)Cc1ccc(/C=C2\C(=O)Nc3ccccc32)o1 | 18 | 50* | 47 | -10 | -6 | 0
O=c1cc(-c2ccccc2)[nH]n1-c1ccc([N+](=O)[O-])cc1 | -156 | 59* | 1 | -33 | -55* | 4
C[C@@H]1CN([C@H](C)CO)C(=O)c2cc(NC(=O)Nc3ccc(F)cc3)ccc2O[C@@H](C)CCCCO[C@@H]1CN(C)S(=O)(=O)c1ccc(Cl)cc1 | . | . | . | -24 | . | .
CCOC(=O)c1ccc(NC(C)=O)c([N+](=O)[O-])c1 | 12 | 14 | 59* | -7 | -12 | -1
CN(C)c1ccc(N=Nc2cccc(F)c2)cc1 | -173 | -36 | 52* | 32 | -1 | -1
O=C(Nc1cc(F)ccc1F)N[C@H]1C=C[C@@H](CC(=O)N2CCc3ccccc3C2)O[C@H]1CO | . | . | . | 9 | . | .
CO[C@@H]1CN(C)C(=O)c2ccc(NS(=O)(=O)c3ccccc3)cc2OC[C@@H](C)N(Cc2ccccn2)C[C@H]1C | . | . | . | -3 | . | .
Nc1ccc(-c2nc3ccc(N)cc3[nH]2)cc1 | -28 | -27 | 2 | -39 | 8 | -2
CCOC(=O)C1=NNC(C(=O)c2ccc(C)cc2)C1c1ccc(OC)cc1 (configuration not stated) | -21 | -4 | 72* | . | -4 | -3
COCC(=O)Nc1ccc2c(c1)OC[C@@H](C)N(Cc1cccnc1)C[C@@H](C)[C@H](OC)CN(C)C2=O | . | . | . | -11 | . | .
CC1(C)Oc2ccc3ccc(=O)oc3c2C[C@H]1O | -2 | -25 | 2 | -1 | 18 | -3
COc1ccc(NC(=O)Cc2coc3cc(C)c(C(C)C)cc23)cc1S(=O)(=O)N1CCOCC1 | 5 | -4 | 53* | 12 | 3 | 3
N=c1oc2ccc(Cl)cc2cc1C(=O)Nc1ccc(F)cc1 | -131 | 7 | 6 | -41 | 10 | 1
C[C@@H]1CN([C@H](C)CO)S(=O)(=O)c2ccc(C#Cc3ccccc3F)cc2O[C@@H]1CN(C)C(=O)Cc1ccccc1 | 28 | 26 | 50* | 10 | -10 | -3
Cc1cccc(Nc2nc(NCc3ccco3)c3ccccc3n2)c1 | -86 | 18 | 86* | . | -5 | -2
C=CCn1c(-c2ccc(OC)cc2)nc2ccccc21 | -156 | 15 | 57* | . | 4 | -2
COc1ccc(/C=C/C(=O)Oc2ccc(/C=N/NC(=O)c3ccccc3)cc2)cc1OC | -38 | 52* | -50 | -25 | -68* | -3
CCCN1C[C@@H](C)[C@@H](OC)CN(C)C(=O)c2ccc(NC(=O)CC(F)(F)F)cc2OC[C@@H]1C | . | . | . | 9 | . | .

Bioassay records: PubChem, several laboratories
